BRCA1 expr up – qHTS Assay to Identify Small Molecule Activators of BRCA1 Expression; MCF7-BRCA1-FFLuc reporter, luminescence, 48 h; response scale: scaled: vehicle 0%, 10 µM genistein 100%; Potency, µM (highest dose often 46.1 µM), for the others: at the highest dose activation, usual class: activators; hit rate 1.1% among 380,000; further: potency means the concentration at half of the fitted maximal effect; nearly all actives have a fitted effect of over 80% in size
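Luminescence from a BRCA1-driven firefly luciferase in MCF7 cells was the read-out, taken 15 min after substrate addition following 48 h compound exposure at 37 °C. Data were normalized to a 10 microM genistein control and DMSO vehicle.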
PTHR1 ag – qHTS for PTHR1 Agonists: Primary Screen; Parathyroid hormone/parathyroid hormone-related peptide receptor (Homo sapiens), Q03431; HEK293 GP2 PTHR1 cells, GloSensor cAMP luminescence, 1 h; Potency, µM (titrated, usually from 115 µM), for the others: at the highest dose activation, usual class: activators; hit rate 0.075% among 410,000; AID 743266, 2014; further: potency means the concentration at half of the fitted maximal effect; nearly all actives have a fitted effect of over 55% in size
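HEK-293-derived GP2 cells expressing PTHR1 and a GloSensor cAMP reporter, 3,000/well, plated overnight, given luciferin plus IBMX (each 0.5 mM as added) for 1 h at 37 °C, then compound for 1 h at 37 °C. Luminescence was read after 15 min at room temperature.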
DRD3 antagonist – qHTS of D3 Dopamine Receptor Antagonist: qHTS; hit rate 2.5% among 360,000; D(3) dopamine receptor (Homo sapiens), P35462; D3R cells, DiscoveRx beta-arrestin luminescence, antagonist mode; stronger effect = lower value; max response, negative = inhibition, %; in the data active means max response below about -50%; inconclusive means no clear call, values can overlap the other calls; further: on the % scale 0 is the no-effect control and ±100 the full control effect
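Cells expressing the human receptor were seeded at 1500 cells/well, incubated overnight at 37 degrees C in 5% CO2, then exposed to library compounds with dopamine controls for 90 minutes at 37 degrees C before luminescent detection.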
D3 ag – qHTS of D3 Dopamine Receptor Agonist: qHTS. D(3) dopamine receptor (Homo sapiens), P35462. D3R DiscoveRx beta-arrestin cells, luminescence, 90 min. max activation, %. hit rate 0.58% among 410,000; in the data active means max activation above about 30%; further: 0% is about no effect
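Agonist mode: compounds and dopamine controls were applied to plated cells for 90 min at 37 degrees C after an overnight attachment at 1500 cells/well. Luminescent read-out followed 30 - 60 minutes at room temperature with DiscoveRx detection reagent.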
B2AR arrestin – qHTS assay of beta-arrestin-biased ligands of beta2-adrenergic receptor. Beta-2 adrenergic receptor (Homo sapiens), P07550. beta-arrestin recruitment to beta2AR, cell-based reporter. hit rate 0.02% among 330,000. Potency, µM (highest dose often 46.1 µM), without a hit: at the highest dose activation, usual class: activators;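 further: potency means the concentration at half of the fitted maximal effect; 0% = DMSO controls and full agonism = EC100 isoproterenol or metaproterenol; nearly all actives have a fitted effect of over 65% in size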
Target sequence (P07550 whole entry, looked up): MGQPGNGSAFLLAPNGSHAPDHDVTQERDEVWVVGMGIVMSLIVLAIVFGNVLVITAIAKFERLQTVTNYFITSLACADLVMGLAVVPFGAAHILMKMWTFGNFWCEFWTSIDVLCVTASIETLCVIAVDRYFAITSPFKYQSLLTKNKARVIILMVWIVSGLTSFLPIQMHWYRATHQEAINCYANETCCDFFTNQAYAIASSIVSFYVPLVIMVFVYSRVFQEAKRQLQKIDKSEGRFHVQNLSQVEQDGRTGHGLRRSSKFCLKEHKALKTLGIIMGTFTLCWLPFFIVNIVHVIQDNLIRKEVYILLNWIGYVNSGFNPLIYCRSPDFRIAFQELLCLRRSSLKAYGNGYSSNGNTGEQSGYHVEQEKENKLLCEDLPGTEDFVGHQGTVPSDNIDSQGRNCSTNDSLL
RGS4 inhibitor – Inhibitors of Regulator of G Protein Signaling (RGS) 4: qHTS | Regulator of G-protein signaling 4 (Homo sapiens), P49798 | Transcreener GDP fluorescence polarization, RGS4-accelerated GTP hydrolysis | Potency, µM (titrated, usually from 114 µM), inactives show at the highest dose activity change, negative = inhibition, usual class: inhibitors | hit rate 0.039% among 390,000 | AID 504845, 2011; further: potency means the concentration at half of the fitted maximal effect; on the % scale 0 is the no-effect control and ±100 the full control effect; nearly all actives have a fitted effect of over 75% in size
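MLSMR compounds (23 nl, pin-transferred) preincubated 10 min at room temperature with a 500nM (2x) first reagent, then RGS4 at 900nM (2x) plus Transcreener GDP mix added; fluorescence polarization (620/688 nm) read before and after 90 min at 30 °C.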
* hit, by the source's call; [ ] = another dose, or the depositor's remark. Only some compounds are listed: those with a hit (about 3.7% of all), similar ones and a draw of the others. Unless noted, the call rests on the fitted dose curve; in most records, active means well fitted curve in the direction sought with a large enough effect; inconclusive means small, poorly fitted or top-dose-only effect, or another doubt; inactive means no such curve, though single readings can be large; an effect the other way counts as inactive or inconclusive.

What do the screens show for `CC(=O)Nc1ccc(NC(=O)C(NC(=O)c2ccc(Cl)cc2)C(C)C)cc1` (stereo unspecified)?
BRCA1 expr up: -18%; PTHR1 ag: inactive; DRD3 antagonist: -15; D3 ag: 2

How did O=[N+]([O-])c1ccccc1C=NNC(=S)NN=Cc1ccccc1[N+](=O)[O-] do in these assays?
BRCA1 expr up: -1%; PTHR1 ag: inactive; DRD3 antagonist: -58*; D3 ag: -23; RGS4 inhibitor: -37%

What do the screens show for `CCOC(=O)C1CCN(C(=O)c2c(C)nn(-c3ccc(F)cc3)c2-n2cccc2)CC1`?
BRCA1 expr up: -13%; PTHR1 ag: -18%; D3 ag: 2; RGS4 inhibitor: 8%

Results for COc1ccccc1C(=O)C1CCCN(Cc2ccc(Oc3ncccn3)cc2)C1 (stereo unspecified) ?
BRCA1 expr up: -13%; PTHR1 ag: inactive; DRD3 antagonist: 0; D3 ag: -16; B2AR arrestin: 0%; RGS4 inhibitor: 1%

Results for CCc1ccc(S(=O)(=O)Nc2cc(SCC(=O)O)c(O)c3ccccc23)cc1 ?
BRCA1 expr up: -71%; PTHR1 ag: -31%; DRD3 antagonist: -63*; D3 ag: -2; B2AR arrestin: 0%; RGS4 inhibitor: -133%[56.9 µM]

How did O=C(OCc1nnc(-c2ccccc2)o1)c1cc(S(=O)(=O)N2CCOCC2)c(Cl)cc1Cl do in these assays?
BRCA1 expr up: 4%; PTHR1 ag: -5%[57.5 µM]; DRD3 antagonist: -55*; D3 ag: 1; B2AR arrestin: 0%; RGS4 inhibitor: -27%[11.4 µM]

What do the screens show for `CC1(c2ccccc2Cl)NC(=O)N(CC(=O)Nc2ccc3c(c2)OCO3)C1=O` (stereo unspecified)?
BRCA1 expr up: 6%; PTHR1 ag: -14%; DRD3 antagonist: -71*; D3 ag: 2; B2AR arrestin: -1%; RGS4 inhibitor: 19%

Results for O=C(O)CCC(=O)c1ccc(-c2ccccc2)cc1 ?
BRCA1 expr up: 44%; PTHR1 ag: -18%; DRD3 antagonist: 1; D3 ag: 2; B2AR arrestin: -1%; RGS4 inhibitor: 4%

How did COc1ccc2c(c1O)-c1ccccc1CCN(C)C2 do in these assays?
BRCA1 expr up: 5%; PTHR1 ag: -24%; DRD3 antagonist: 1; D3 ag: -1; B2AR arrestin: -1%; RGS4 inhibitor: -13%

How did O=C(OCc1ccccc1)/C(=C(\O)c1ccccc1Br)c1ccc(-c2ccccc2)cn1 do in these assays?
BRCA1 expr up: 13%; PTHR1 ag: -23%; DRD3 antagonist: 28; D3 ag: 16; B2AR arrestin: 0%; RGS4 inhibitor: 1%

What do the screens show for `C=CCN(C)CCCCCCOc1ccc(C(=O)c2ccc(Br)cc2)c(F)c1`?
BRCA1 expr up: -34%

What do the screens show for `CCCCCCCCNCCS(=O)(=O)NC1CCCCC1`?
BRCA1 expr up: -45%; PTHR1 ag: -25%; DRD3 antagonist: -91*; D3 ag: -37; RGS4 inhibitor: -17%

Results for COc1ccc(-n2nc(C(=O)NCC(=O)N3CCCCCC3)c3ccccc3c2=O)c(OC)c1 ?
BRCA1 expr up: 11µM*; PTHR1 ag: inactive; DRD3 antagonist: 2; D3 ag: 1; B2AR arrestin: 0%; RGS4 inhibitor: -13%

How did C=CC[N@@+]12CC[C@@]34c5ccccc5N5/C=C6/[C@H]7C[C@H]8[C@@]9(CC[N@@+]8(CC=C)C/C7=C/CO)c7ccccc7N(/C=C(/[C@@H](C[C@@H]31)/C(=C\CO)C2)[C@H]54)[C@@H]69 do in these assays?
D3 ag: -3

Screening results as filed in PubChem.
